About 7,900 targets were measured; listed, in parts, are those with a hit and a random draw of the rest. About 0.6% of all pairs of compound and target were hits. Unmarked numbers belong to inactive results.
Compound: CN1C2=C(C3=C1C(=O)N(N=C3)CC4=CC(=CC=C4)N)SC(=C2)S(=O)C
Assay: log2 fold change, soluble protein after heating vs DMSO (PISA); higher = thermal stabilisation; K562 cells, 10 uM, 30 min; active = over 0.2 and 3.5 SD of the protein, either way, in both replicates (recomputed)
Method in brief: (§1)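 K562 cells at 2×10^6 cells/mL were treated with 10 μM compound for 30 min. Aliquots were heated for 3 min across 48°C-58°C, pooled, and extracted in PBS with 0.5% NP-40 at 4°C; soluble protein was the supernatant after 21,000xg for 90 min. Soluble protein was quantified by TMTpro 16plex LC-MS/MS with channel sums equalised, and reported as log2 fold change in thermal stability against DMSO controls, with values from duplicates.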

Sequence of UniProt Q14157 (Q14157 whole entry, looked up): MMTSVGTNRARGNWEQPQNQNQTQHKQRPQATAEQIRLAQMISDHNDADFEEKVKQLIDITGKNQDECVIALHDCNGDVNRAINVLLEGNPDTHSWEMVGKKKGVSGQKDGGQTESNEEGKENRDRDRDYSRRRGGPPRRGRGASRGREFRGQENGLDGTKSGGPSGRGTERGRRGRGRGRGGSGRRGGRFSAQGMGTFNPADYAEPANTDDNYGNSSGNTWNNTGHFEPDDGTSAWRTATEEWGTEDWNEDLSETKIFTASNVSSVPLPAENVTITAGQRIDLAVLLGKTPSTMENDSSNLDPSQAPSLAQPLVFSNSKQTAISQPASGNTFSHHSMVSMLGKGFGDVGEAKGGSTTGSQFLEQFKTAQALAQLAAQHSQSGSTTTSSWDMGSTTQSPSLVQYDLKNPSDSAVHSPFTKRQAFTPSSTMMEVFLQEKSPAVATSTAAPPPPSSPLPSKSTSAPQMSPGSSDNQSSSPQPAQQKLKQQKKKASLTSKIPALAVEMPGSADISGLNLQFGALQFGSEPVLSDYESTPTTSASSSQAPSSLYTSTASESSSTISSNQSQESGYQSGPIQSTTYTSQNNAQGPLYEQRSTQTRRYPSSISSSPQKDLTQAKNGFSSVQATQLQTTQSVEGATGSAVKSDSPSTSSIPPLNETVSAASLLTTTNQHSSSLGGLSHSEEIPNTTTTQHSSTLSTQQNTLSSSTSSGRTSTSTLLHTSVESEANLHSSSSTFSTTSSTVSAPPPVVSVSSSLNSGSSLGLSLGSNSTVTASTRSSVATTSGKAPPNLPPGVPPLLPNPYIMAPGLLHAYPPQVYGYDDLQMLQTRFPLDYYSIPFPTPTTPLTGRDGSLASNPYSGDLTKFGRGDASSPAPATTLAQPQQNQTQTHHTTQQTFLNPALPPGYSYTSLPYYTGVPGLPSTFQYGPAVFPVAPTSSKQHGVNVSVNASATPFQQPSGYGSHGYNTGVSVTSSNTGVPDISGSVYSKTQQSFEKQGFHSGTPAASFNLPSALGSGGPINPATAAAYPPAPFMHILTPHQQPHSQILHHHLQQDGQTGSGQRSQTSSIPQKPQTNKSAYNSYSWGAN
Sequence of UniProt Q7L0Y3 (Q7L0Y3 whole entry, looked up): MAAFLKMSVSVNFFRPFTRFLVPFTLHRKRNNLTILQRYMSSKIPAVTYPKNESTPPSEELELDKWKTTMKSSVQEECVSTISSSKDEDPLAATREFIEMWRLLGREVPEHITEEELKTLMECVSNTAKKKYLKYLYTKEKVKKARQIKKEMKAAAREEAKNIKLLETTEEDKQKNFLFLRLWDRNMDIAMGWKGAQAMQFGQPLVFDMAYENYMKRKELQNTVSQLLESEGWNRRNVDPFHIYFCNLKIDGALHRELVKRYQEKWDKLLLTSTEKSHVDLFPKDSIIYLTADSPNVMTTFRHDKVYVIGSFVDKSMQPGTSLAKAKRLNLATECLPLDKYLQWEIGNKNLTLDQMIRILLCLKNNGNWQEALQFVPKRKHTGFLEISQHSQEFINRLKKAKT
Sequence of UniProt Q9H4A3 (Q9H4A3 whole entry, looked up): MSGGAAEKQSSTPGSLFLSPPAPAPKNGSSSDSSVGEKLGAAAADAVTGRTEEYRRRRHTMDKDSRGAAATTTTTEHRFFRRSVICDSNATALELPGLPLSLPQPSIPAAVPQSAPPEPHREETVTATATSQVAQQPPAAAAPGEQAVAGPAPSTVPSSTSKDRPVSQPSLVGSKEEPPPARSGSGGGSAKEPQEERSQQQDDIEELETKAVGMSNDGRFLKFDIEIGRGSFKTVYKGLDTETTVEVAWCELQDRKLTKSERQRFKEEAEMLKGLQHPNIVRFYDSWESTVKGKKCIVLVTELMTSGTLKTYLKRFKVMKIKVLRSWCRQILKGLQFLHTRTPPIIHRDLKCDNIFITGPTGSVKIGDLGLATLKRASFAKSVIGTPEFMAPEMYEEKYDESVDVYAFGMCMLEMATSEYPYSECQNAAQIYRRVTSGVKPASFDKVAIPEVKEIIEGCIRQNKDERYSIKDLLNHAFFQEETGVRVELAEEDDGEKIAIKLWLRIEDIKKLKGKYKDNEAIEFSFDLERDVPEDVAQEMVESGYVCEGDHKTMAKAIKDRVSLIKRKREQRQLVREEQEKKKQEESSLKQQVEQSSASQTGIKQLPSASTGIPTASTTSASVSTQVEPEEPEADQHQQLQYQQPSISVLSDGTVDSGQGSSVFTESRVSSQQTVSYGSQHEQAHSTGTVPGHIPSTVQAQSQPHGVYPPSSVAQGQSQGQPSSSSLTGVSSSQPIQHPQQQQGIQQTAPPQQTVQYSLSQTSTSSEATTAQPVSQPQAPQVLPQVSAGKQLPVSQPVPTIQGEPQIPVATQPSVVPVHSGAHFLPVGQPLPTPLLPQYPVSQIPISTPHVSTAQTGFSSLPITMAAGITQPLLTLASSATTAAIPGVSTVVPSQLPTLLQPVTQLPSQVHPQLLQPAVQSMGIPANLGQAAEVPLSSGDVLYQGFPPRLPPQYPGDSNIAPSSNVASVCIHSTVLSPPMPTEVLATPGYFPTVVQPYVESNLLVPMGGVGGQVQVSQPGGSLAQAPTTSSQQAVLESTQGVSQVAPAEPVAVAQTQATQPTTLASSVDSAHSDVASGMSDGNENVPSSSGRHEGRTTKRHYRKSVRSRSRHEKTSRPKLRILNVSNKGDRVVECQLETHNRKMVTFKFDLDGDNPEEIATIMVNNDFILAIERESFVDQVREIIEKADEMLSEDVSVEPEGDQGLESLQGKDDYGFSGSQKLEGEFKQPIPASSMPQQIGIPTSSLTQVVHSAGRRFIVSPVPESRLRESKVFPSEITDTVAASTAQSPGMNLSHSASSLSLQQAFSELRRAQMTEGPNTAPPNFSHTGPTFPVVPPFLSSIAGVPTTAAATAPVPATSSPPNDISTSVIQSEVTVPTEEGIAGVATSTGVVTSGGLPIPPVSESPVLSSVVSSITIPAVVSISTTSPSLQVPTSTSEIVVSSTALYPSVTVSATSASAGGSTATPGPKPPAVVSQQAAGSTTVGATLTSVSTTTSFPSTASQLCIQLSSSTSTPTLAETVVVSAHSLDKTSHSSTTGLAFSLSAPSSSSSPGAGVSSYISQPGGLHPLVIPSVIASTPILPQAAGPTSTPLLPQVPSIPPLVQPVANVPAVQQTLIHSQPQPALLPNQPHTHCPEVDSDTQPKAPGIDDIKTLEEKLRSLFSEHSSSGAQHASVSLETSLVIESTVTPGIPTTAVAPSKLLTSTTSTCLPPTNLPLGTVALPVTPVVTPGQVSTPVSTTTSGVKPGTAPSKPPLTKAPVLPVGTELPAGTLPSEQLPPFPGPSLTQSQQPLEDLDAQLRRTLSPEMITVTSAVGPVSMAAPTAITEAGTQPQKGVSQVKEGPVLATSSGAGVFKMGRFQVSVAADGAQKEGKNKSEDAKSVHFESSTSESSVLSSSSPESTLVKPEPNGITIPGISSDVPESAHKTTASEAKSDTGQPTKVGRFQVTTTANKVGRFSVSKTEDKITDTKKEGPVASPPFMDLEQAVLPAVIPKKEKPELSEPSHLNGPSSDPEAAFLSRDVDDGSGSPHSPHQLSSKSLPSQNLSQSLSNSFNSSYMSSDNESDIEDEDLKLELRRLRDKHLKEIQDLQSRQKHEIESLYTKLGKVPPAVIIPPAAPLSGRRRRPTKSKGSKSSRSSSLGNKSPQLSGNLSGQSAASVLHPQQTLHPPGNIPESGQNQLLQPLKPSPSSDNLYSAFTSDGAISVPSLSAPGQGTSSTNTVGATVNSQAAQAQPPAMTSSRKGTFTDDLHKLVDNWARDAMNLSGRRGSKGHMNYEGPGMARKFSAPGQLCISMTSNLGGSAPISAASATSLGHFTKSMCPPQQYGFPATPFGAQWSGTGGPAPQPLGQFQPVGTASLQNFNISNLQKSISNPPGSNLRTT
Sequence of UniProt Q9HAV4 (Q9HAV4 whole entry, looked up): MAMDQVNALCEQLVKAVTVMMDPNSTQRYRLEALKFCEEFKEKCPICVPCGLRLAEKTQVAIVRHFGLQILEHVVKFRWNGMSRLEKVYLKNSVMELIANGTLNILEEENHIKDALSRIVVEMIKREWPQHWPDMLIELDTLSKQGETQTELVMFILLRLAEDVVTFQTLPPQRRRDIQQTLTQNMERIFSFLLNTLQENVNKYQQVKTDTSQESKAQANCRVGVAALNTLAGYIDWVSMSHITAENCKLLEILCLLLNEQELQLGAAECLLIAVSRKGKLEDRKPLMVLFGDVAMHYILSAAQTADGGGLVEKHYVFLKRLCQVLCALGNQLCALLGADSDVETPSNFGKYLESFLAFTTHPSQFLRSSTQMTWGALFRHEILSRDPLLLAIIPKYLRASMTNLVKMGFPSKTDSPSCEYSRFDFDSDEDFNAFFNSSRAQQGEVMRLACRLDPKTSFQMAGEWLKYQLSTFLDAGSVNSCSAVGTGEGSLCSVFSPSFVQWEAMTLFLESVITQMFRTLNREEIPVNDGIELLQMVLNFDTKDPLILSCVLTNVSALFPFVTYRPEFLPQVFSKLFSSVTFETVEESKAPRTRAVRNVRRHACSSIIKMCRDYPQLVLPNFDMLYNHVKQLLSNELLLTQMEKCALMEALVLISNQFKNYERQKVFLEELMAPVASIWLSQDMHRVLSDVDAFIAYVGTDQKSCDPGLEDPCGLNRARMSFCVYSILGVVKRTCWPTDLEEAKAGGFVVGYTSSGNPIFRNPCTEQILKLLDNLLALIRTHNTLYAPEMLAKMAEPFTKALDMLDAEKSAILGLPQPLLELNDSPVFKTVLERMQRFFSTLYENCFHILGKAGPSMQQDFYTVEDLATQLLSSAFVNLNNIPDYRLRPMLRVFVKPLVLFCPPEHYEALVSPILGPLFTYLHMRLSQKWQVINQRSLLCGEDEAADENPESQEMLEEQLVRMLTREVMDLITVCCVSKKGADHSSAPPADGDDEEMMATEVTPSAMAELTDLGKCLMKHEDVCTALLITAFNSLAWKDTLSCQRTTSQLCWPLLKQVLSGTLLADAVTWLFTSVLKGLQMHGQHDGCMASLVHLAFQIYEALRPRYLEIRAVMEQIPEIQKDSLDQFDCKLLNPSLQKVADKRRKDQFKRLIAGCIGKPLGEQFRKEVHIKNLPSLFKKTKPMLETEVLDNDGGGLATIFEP
Sequence of UniProt Q8N4H5 (Q8N4H5 whole entry, looked up): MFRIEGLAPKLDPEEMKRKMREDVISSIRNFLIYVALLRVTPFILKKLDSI

Row | Target | log2 fold change
1 | WDHD1 (UniProt O75717) | -0.063
2 | TOMM5 isoform 2 (UniProt Q8N4H5) | 0.041
3 | WDR41 (UniProt Q9HAD4) | -0.076
4 | XPO5 (UniProt Q9HAV4) | -0.027
5 | VARS2, A0A0G2JL52 | -0.016
6 | WNK1 isoform 7 (UniProt Q9H4A3) | -0.001
7 | TRIM28 (UniProt Q13263) | -0.033
8 | WRB (UniProt O00258) | 0.029
9 | UBR2 (UniProt Q8IWV8) | 0.114
10 | UBE2S (UniProt Q16763) | -0.048
11 | VPS13B (UniProt Q7Z7G8) | -0.053
12 | TRMT10C (UniProt Q7L0Y3) | 0.008
13 | XPNPEP3 (UniProt Q9NQH7) | -0.022
14 | TMEM189-UBE2V1 (UniProt I3L0A0) | -0.035
15 | USP15 (UniProt Q9Y4E8) | -0.006
16 | VWA8 (UniProt A3KMH1) | -0.01
17 | TUBAL3 (UniProt A6NHL2) | 0.03
18 | XPO1 (UniProt O14980) | -0.033

Row | Target | log2 fold change
19 | U2AF2 (UniProt P26368) | 0
20 | WDR47 (UniProt O94967) | 0.029
21 | U2AF1 isoform 2 (UniProt Q01081) | -0.021
22 | XPNPEP1 isoform 3 (UniProt Q9NQW7) | -0.064
23 | UBA1 (UniProt P22314) | 0.023
24 | WDR4 (UniProt P57081) | -0.08
25 | VPS35L (UniProt Q7Z3J2) | -0.076
26 | UBA6 | 0
27 | UQCR10 (UniProt Q9UDW1) | -0.016
28 | TRAPPC11 (UniProt Q7Z392) | 0.004
29 | TXN2 (UniProt Q99757) | 0.03
30 | UBAP2L isoform 1 (UniProt Q14157) | 0
31 | TMEM208 (UniProt Q9BTX3) | -0.02
32 | UBAP2L isoform 5 (UniProt Q14157) | -0.039
33 | TXNIP (UniProt Q9H3M7) | -0.07
34 | VRK2 (UniProt Q86Y07) | -0.04
35 | WDR61 (UniProt Q9GZS3) | -0.066
36 | USP48 isoform 8 (UniProt Q86UV5) | -0.013

Compound: CN1CCC(CNc2ccc3ncc(-c4cccc(OC(F)(F)F)c4)n3n2)CC1
Assay: as above
Method in brief: as §1

Row | Target | log2 fold change
37 | WDHD1 (UniProt O75717) | -0.118
38 | TOMM5 isoform 2 (UniProt Q8N4H5) | 0.116
39 | WDR41 (UniProt Q9HAD4) | -0.115
40 | XPO5 (UniProt Q9HAV4) | -0.302 (active)
41 | VARS2, A0A0G2JL52 | -0.126
42 | WNK1 isoform 7 (UniProt Q9H4A3) | 0.019
43 | TRIM28 (UniProt Q13263) | -0.033
44 | WRB (UniProt O00258) | -0.016
45 | UBR2 (UniProt Q8IWV8) | -0.063
46 | UBE2S (UniProt Q16763) | 0.024
47 | VPS13B (UniProt Q7Z7G8) | -0.109
48 | TRMT10C (UniProt Q7L0Y3) | 0.003
49 | XPNPEP3 (UniProt Q9NQH7) | 0.012
50 | TMEM189-UBE2V1 (UniProt I3L0A0) | -0.009
51 | USP15 (UniProt Q9Y4E8) | -0.129
52 | VWA8 (UniProt A3KMH1) | -0.034
53 | TUBAL3 (UniProt A6NHL2) | -0.067
54 | XPO1 (UniProt O14980) | -0.343 (active)

Row | Target | log2 fold change
55 | U2AF2 (UniProt P26368) | -0.307 (active)
56 | WDR47 (UniProt O94967) | 0.234
57 | U2AF1 isoform 2 (UniProt Q01081) | -0.036
58 | XPNPEP1 isoform 3 (UniProt Q9NQW7) | -0.076
59 | UBA1 (UniProt P22314) | -0.02
60 | WDR4 (UniProt P57081) | -0.114
61 | VPS35L (UniProt Q7Z3J2) | -0.099
62 | UBA6 | 0.001
63 | UQCR10 (UniProt Q9UDW1) | 0.177
64 | TRAPPC11 (UniProt Q7Z392) | -0.127
65 | TXN2 (UniProt Q99757) | 0.083
66 | UBAP2L isoform 1 (UniProt Q14157) | -0.023
67 | TMEM208 (UniProt Q9BTX3) | 0.036
68 | UBAP2L isoform 5 (UniProt Q14157) | 0.009
69 | TXNIP (UniProt Q9H3M7) | -0.793 (active)
70 | VRK2 (UniProt Q86Y07) | 0.229 (active)
71 | WDR61 (UniProt Q9GZS3) | -0.247 (active)
72 | USP48 isoform 8 (UniProt Q86UV5) | -0.459

Reference: the supplement of paper PMC10849652
